# From PubChem BioAssay AID686979 (National Center for Advancing Translational Sciences (NCATS), 2013)
# “And” between values parts separate entries of the source, which are not always exact repeats. Equal entries are not always repeated. Among all 420,000 compounds or so, about 50,000 (12%) were called active. Where a call stands in place of a potency, no number is given. Not shown: some 26% with an inconclusive outcome. The call rests on the fitted dose curve; in most records, active means well fitted inhibition curve with a large enough effect; inconclusive means small, poorly fitted or top-dose-only effect; inactive means flat fitted curve, though single readings scatter. The full list was thinned out, with actives kept by preference.
# Test: qHTS for Inhibitors of human tyrosyl-DNA phosphodiesterase 1 (TDP1): qHTS in cells in presence of CPT; further: nearly all actives have a fitted effect of over 55% in size
# Conditions: chicken DT40 Tdp1-/-;hTDP1 cells + 20 nM CPT, ATP luminescence, 48 h; series mostly up to 46.2 µM
# How it was run: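 Chicken DT40 Tdp1-/- cells complemented with human TDP1, 400 cells/well, exposed to compounds plus 20 nM camptothecin for at least 48 h at 37 C; viability read as ATP content by CellTiter-Glo luminescence.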
# Potency means the concentration at half of the fitted maximal effect.
row,SMILES,Potency
1,COc1ccc2[nH]c(C(=O)N3CCN(C)CC3)c(C)c2c1,inactive
2,O=C(NCCCNC(=O)c1ccccc1Cl)c1cnccn1,inactive
3,CC1CN(C(=O)c2cccc(NS(=O)(=O)c3ccc(Br)cc3)c2)CC(C)O1 (stereo not drawn),inactive
4,CC1CN(CC(=O)NC(C)c2ccccc2)CC(C)O1 (stereo not drawn),inactive
5,O=C(COC(=O)/C=C/c1cccc(Cl)c1)NCc1cccs1,inactive
6,CCCN1C2CCCC1CC(NC(=O)c1cccc(OC)c1)C2 (stereo not drawn),inactive
7,CCN1/C(=C/C(=S)Nc2ccccc2)Sc2ccccc21,inactive
8,Cc1ccc(-c2noc(CSc3nnc(-c4cccs4)n3C)n2)cc1,inactive
9,CCOC(=O)CSc1nnc(NC(=O)c2cccc(S(=O)(=O)N3CCCCC3)c2)s1,inactive
10,COc1ccc(OC)c(C(C)NC(=S)Nc2ccc(S(=O)(=O)Nc3ncccn3)cc2)c1 (stereo not drawn),inactive
11,COc1ccc(C2CC(c3ccccc3)Nc3ncnn32)cc1 (stereo not drawn),inactive
12,CCCCCn1c(CCNC(=O)c2ccc(F)cc2)nc2ccccc21,23.1 µM (active)
13,Cc1ccc(OCCNC(=O)CN2C(=O)NC3(CCCC3)C2=O)cc1,inactive
14,O=C1N/C(=C/c2cccs2)C(=O)N1Cc1ccc(F)cc1,inactive
15,O=C(C1CC1)N1N=C(c2ccc(Br)cc2)CC1(O)C(F)(F)F (stereo not drawn),inactive
16,O=C(Nc1cc(-c2nn(CC(=O)N3CCCCC3)c(=O)c3ccccc23)ccc1N1CCOCC1)c1ccc(Cl)cc1,inactive
17,CCOCCc1nn2c(=O)cc(CSCC(=O)Nc3cccc(C)c3C)nc2s1,inactive
18,COc1cc2nc(Cl)nc(NC3CC3)c2cc1OC,14.1 µM (active)
19,CCCOC1CCCN(Cc2cn(C)nc2-c2ccccc2F)C1 (stereo not drawn),inactive
20,COc1cccc(/C=C/C(=O)OCC(=O)N2CCCc3ccccc32)c1,inactive
21,COc1ccc(CNC(=O)[C@@H]2CC=C[C@@H]3CCN(C4CC4)C(=O)[C@@H]32)cc1,inactive
22,CC1Cc2ccccc2N1S(=O)(=O)c1cccc(C(=O)OCC(=O)N2CCOCC2)c1 (stereo not drawn),inactive
23,CCn1nc(C)c(CNC(=O)C2CCC(=O)N(Cc3cccc(F)c3)C2)c1C (stereo not drawn),inactive
24,O=C(Nc1ccccc1Cl)O/N=C(/c1ccccc1)c1ccccn1,inactive
25,COc1ccccc1OCCCCCCN1CCN(C)CC1,inactive

row,SMILES,Potency
1,Cn1c(Nc2cccc(Cl)c2)nc2ccccc21,inactive
2,Cc1cc(C)nc(/N=C2\NC(=O)CC(C(=O)O)N2c2ccc(Cl)cc2Cl)n1 (stereo not drawn),inactive
3,CC1(C)CC(CNCCC(c2ccc(F)cc2)c2ccco2)CCO1 (stereo not drawn),25.9 µM (active)
4,CSc1nc(-c2ccccc2)nc(C(Cl)Cl)n1,1.16 µM (active)
5,O=C(NCc1ccccc1Cl)C1CCC(CNc2c(N3CCCCC3)c(=O)c2=O)CC1 (stereo not drawn),inactive
6,CC(=O)Nc1ccc(S(=O)(=O)N(C)CC(=O)NCCC2=CCCCC2)cc1,inactive
7,CC(C)=N/N=C1/NC(=O)C(Cc2ccccc2)S1 (stereo not drawn),inactive
8,CCC(=O)Nc1ccccc1N1CCN(S(C)(=O)=O)CC1,inactive
9,COc1ccc(CCNC(=O)CCCCn2c(=O)c3ccccc3n(Cc3ccccc3C)c2=O)cc1OC,20.6 µM (active)
10,O=C(Nc1nncs1)c1cccc(S(=O)(=O)N2CCCCC2)c1,inactive
11,COc1ccc2ccn(C)c2c1,inactive
12,CC1CCN(C(=O)c2ccc3c(c2)NC(=O)CN3)CC1,inactive
13,CCCCCCc1cc2cc(-c3nnc(-c4ccccc4)o3)c(=O)oc2cc1O,14.6 µM (active)
14,COc1ccc(-c2nnc(NC(=O)CS(=O)(=O)c3ccc(Cl)cc3)o2)c(OC)c1,inactive
15,Cc1nc(C(F)(F)F)ccc1C(=O)N1CCC1(C)C(=O)NS(=O)(=O)c1ccccc1 (stereo not drawn),inactive
16,NC(=O)c1ccc(N2CCCC2)nc1,inactive
17,COc1cccc(CNC(=O)c2ccc3c(Cl)c4c(nc3c2)CCCC4)c1,inactive
18,Oc1c(Cl)cc(Cl)c(Cl)c1Cc1c(O)c(Cl)cc(Cl)c1Cl,4.73 µM (active) and 23.1 µM (active) and 3.26 µM (active)
19,COc1cc(OC)c(NC(=O)C2CCCN2C(=O)OCc2ccccc2)cc1Cl (stereo not drawn),inactive
20,Cc1nn(-c2ccccc2)c2sc(C(=O)N(Cc3ccco3)C(C)C(=O)NC(C)(C)C)cc12 (stereo not drawn),13 µM (active)
21,COc1ccc(CCNC(=O)CCn2c(=O)oc3ccccc32)cc1OC,inactive
22,Cc1cc(NC(=O)CSCC(=O)NC(C)c2ccccc2)no1 (stereo not drawn),inactive
23,O=C(c1ccncc1)N1CCN(S(=O)(=O)c2cccc([N+](=O)[O-])c2)CC1,inactive
24,COc1ccccc1CCNC(=O)CN1C(=O)NC2(CCCC2)C1=O,inactive
25,N/C(=N\OC(=O)/C=C/c1ccccc1)c1ccc(Br)cc1,inactive

row,SMILES,Potency
1,Cc1nc(Nc2ccccc2F)c2nnn(Cc3ccccc3Cl)c2n1,inactive
2,CC(=O)N[C@H]1[C@H]([C@H](O)[C@H](O)CO)OC(C(=O)O)=C[C@@H]1O,inactive
3,CCOC(=O)N1CCN(C(=O)COC(=O)c2cccc(S(C)(=O)=O)c2)CC1,inactive
4,O=C(NCCCCCCCCCNC(=O)C(F)(F)F)C(F)(F)F,inactive
5,Cc1nnc(-c2ccc(Oc3ccc(C)c(C)c3)c([N+](=O)[O-])c2)o1,16.4 µM (active)
6,COc1ccc(NC(=O)CN(C)C(=O)Cc2coc3cc(C)c(C)cc23)cc1,inactive
7,CC(C)C(=O)NCC(c1cccs1)S(=O)(=O)c1ccc(F)cc1 (stereo not drawn),inactive
8,COc1ccc(CCNC(=O)CCc2c(C)nc3c(c(C)nn3-c3ccc(C)c(C)c3)c2C)c(OC)c1OC,inactive
9,Cc1cccc(C)c1NC(=O)CNC(=O)c1c(C)nn(-c2ccccc2)c1C,inactive
10,COc1cc(C)nc(N2CCCC(C(=O)NCC(C)C)C2)n1 (stereo not drawn),inactive
11,Cc1c(Cl)c([N+](=O)[O-])nn1CC(=O)NCCCN1CCOCC1,inactive
12,COc1ccc(C2CC(c3ccc(C)cc3)Nc3nc(N)nn32)cc1 (stereo not drawn),inactive
13,COc1ccc(F)cc1C(=O)COC(=O)c1n[nH]c(=O)c2ccccc12,inactive
14,O=C(CN1CCN(Cc2ccccc2)CC1)Nc1ccc(F)c(F)c1,inactive
15,CN1CCC(OC(=O)COc2ccc(Cl)cc2Cl)CC1,inactive
16,Cc1ccc(S(=O)(=O)N2CCN(Cc3cccc(C)c3O)CC2)cc1,inactive
17,Cc1cc(C(=O)CSc2nc(N)cc(=O)[nH]2)c(C)n1-c1cccc(F)c1,7.31 µM (active)
18,Cc1cc(=O)n2nc(N3CCCC(C(=O)NCc4cccc(Cl)c4)C3)sc2n1 (stereo not drawn),inactive
19,CCOC(=O)c1c(NC(=O)CCl)sc(C(=O)N(CC)CC)c1C,13 µM (active)
20,Oc1ccc(-c2nc3ccccc3nc2-c2ccc(O)cc2O)c(O)c1,inactive
21,Cc1cc(NC(=O)CCC2COc3ccccc3O2)no1 (stereo not drawn),inactive
22,Cc1cc(C(=O)Nc2c(C)n(C)n(-c3ccccc3)c2=O)cs1,inactive
23,CCCNC(=O)CCC(=O)N1Cc2ccccc2Oc2ncccc21,inactive
24,CN(C)c1cc[n+](Cc2ccccc2)cc1,0.58 µM (active)
25,CCCNC(=S)N1CCC(NC(=O)C23CC4CC(CC(C4)C2)C3)CC1,inactive

row,SMILES,Potency
1,CCn1c(SCC(=O)NC2CC2)nnc1-c1ccccn1,inactive
2,COc1cccc(C(=O)Oc2cc(C)[nH]c(=O)c2[N+](=O)[O-])c1,inactive
3,CCOc1ccc(CCNC(=O)c2ccc3c(c2)sc2nc(-c4ccc(F)cc4)cn23)cc1OCC,7.31 µM (active)
4,O=C1/C(=C/c2cccs2)SC(=S)N1C1CCS(=O)(=O)C1 (stereo not drawn),14.6 µM (active)
5,Cc1ccc(C)c(Oc2c(C(F)(F)F)oc3c(CN4CCN(C)CC4)c(O)ccc3c2=O)c1,23.1 µM (active)
6,O=C(NC1CCCC1)C(c1ccco1)N(C(=O)c1csnn1)c1ccccc1 (stereo not drawn),inactive
7,Cc1ccc(CSc2oc(-c3cccs3)nc2S(=O)(=O)c2ccc(C)cc2)cc1,13 µM (active)
8,COc1ccc(CCC(=O)Nc2ccc(Cl)c(S(=O)(=O)N3CCOCC3)c2)cc1OC,23.1 µM (active)
9,CCCCN1CC(c2nc3ccccc3n2CCCCOc2ccc(C)cc2C)CC1=O (stereo not drawn),7.31 µM (active)
10,COc1ccc(C2/C(=C(/O)c3ccccc3)C(=O)C(=O)N2C)c(OC)c1 (stereo not drawn),inactive
11,COc1cccc(C(=O)NCc2ccc3c(c2)CCN3C(=O)c2ccncc2)c1,inactive
12,Cc1cc(C)cc(NS(=O)(=O)c2ccc3[nH]cc(C(=O)N4CCCCC4)c(=O)c3c2)c1,inactive
13,O=C(/C=C/Sc1ncn[nH]1)c1ccc(Cl)cc1,2.31 µM (active)
14,CCc1cccc(C)c1NC(=O)COC(=O)CNC(=O)c1cccs1,inactive
15,CCN(CC)c1ccc(NC(=O)CN2C(=O)c3cccnc3Oc3ccc(Cl)cc32)c(C)c1,9.2 µM (active)
16,CCCn1c(NCc2ccccc2F)nc2ccccc21,inactive
17,O=C(CC1Oc2ccc(Cl)cc2NC1=O)NCc1ccccc1 (stereo not drawn),inactive
18,Cc1ccnc(NS(=O)(=O)c2ccc(NC(=O)c3ccc(S(=O)(=O)N(C)C)cc3)cc2)n1,inactive
19,O=C(CCc1nnc(Cc2ccc3c(c2)OCO3)o1)NCCc1ccccc1Cl,11.6 µM (active)
20,CCOC(OCC)c1ccc(/C=C\c2nccc(N)n2)cc1,inactive
21,O=C(Cc1ccc([N+](=O)[O-])cc1)NCCc1ccc2c(c1)OCO2,inactive
22,CCC(=O)N1CCc2cc(S(=O)(=O)NCCC(=O)Nc3cccc(C)c3C)ccc21,inactive
23,O=C(NNC(=S)NCCCN1CCOCC1)c1ccncc1,inactive
